# From PubChem BioAssay
# In the library only some 4% were active in any assay of this set; here they are far more common.
# TWEAK Fn14 block = inhibitors of TWEAK-Fn14 signaling, primary screen, luciferase reporter cells, uHTS; inhibition, % at 10 µM; 2% of 360,000 active; TWEAK-stimulated Fn14 reporter cells, luciferase luminescence, 8 h; in the data active means inhibition above about 50%
# CF NFkB block = inhibitors of PAF-induced NF-kB signaling, primary screen, cell-based, GFP fluorescence, uHTS | KKLEB NF-kB-GFP reporter, GFP fluorescence overnight | AID 588850, 2011 | inhibition, % at 5 µM | 0.86% of 360,000 active;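 active means at least 50% inhibition at 5 µM, scaled per plate between neutral and stimulator controls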;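 further: PAF is a Pseudomonas aeruginosa culture filtrate used as stimulus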
# TROY NFkB inh = inhibitors of TROY-driven NF-kB signaling, primary screen, Q293 LMP1-TROYcd cells, NF-kB luciferase, uHTS; Q293 LMP1-TROYcd NF-kB luciferase reporter, 4 h; inhibition, % at 10 µM; 0.98% of 360,000 active; AID 1347056, 2019;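 active means compounds whose plate-normalised and pattern-corrected inhibition of the luciferase reporter signal at the single screening dose is 50% or more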
# Peg3 prom inh = Peg3 promoter-driven luciferase inhibitors, primary screen, cell-based, HeLa, luciferase luminescence | HeLa PEG-Prom luciferase reporter, overnight | inhibition, % at 20 µM | 1.7% of 360,000 active;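 active means inhibition of at least 50% at 20 µM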
# HIF-2a inh = HIF-2a reporter inhibitors, primary screen, luminescence, 786-0 RCC cells | 786-0 RCC cells HIF-2a reporter, luciferase luminescence, overnight | inhibition, % at 18.8 µM | 0.72% of 360,000 active | AID 624352, 2012;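 active means inhibition of the luminescence signal of 40% or more relative to plate controls, in a single-dose primary screen at 18.75 µM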
# KKLEB cytotox = cytotoxicity in KKLEB CF airway cells, primary screen, cytotoxicity control for CF NF-kB inhibitor project, cell-based, uHTS, fluorescence assay plates; activity change (cytotoxicity), % at 5 µM; KKLEB CF airway cells viability, ATPlite luminescence, overnight; hits give low values; cells stimulated with P. aeruginosa culture filtrate; 0.36% of 360,000 active;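 active means corrected activity change at or below -50% at 5 µM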
# A number is an active result; . = inactive; / = no result shown.
SMILES,TWEAK Fn14 block,CF NFkB block,TROY NFkB inh,Peg3 prom inh,HIF-2a inh,KKLEB cytotox
COc1ccc2nc(NC(=O)C3CC(=O)N(c4ccc5c(c4)OCCO5)C3)sc2c1 (configuration not stated),.,.,.,.,.,.
CCOC(=O)CNC(=O)CSc1ncnc2c1cnn2-c1ccc(Cl)cc1,.,.,.,.,.,.
Cc1ccc(-c2csc3ncn(/N=C/N(C)C)c(=O)c23)o1,98,.,.,.,.,.
O=C(c1cccc(S(=O)(=O)N2CCc3ccccc32)c1)N1CCOCC1,.,.,.,.,.,.
CC(C)Cc1ccc(S(=O)(=O)N2CCOCC2)cc1,.,.,.,.,.,.
COC(=O)c1cc(=O)nc(NN=Cc2ccc(C)cc2)s1,.,.,.,.,.,.
Cc1ccc(N/C(N)=N/c2nc(C)cc(N3CCCCC3)n2)c(C)c1,.,.,61,91,.,.
CC(=O)Nc1ccc(/C(C)=N/Nc2nc(Nc3ccccc3)nc(N3CCOCC3)n2)cc1,.,.,.,.,.,.
CN(C)c1ccc(-c2ccnc3c2CC(C)(C(=O)Nc2ccccc2)O3)cc1 (configuration not stated),.,.,.,.,.,.
CCOc1ccc(Cl)cc1/C=C1/C(=O)ON=C1C,.,.,.,.,.,.
CC(C)CC(=O)Nc1ncc([N+](=O)[O-])s1,.,.,.,.,.,.
CCN(CC)S(=O)(=O)c1cc(NC(=O)C(=O)c2c(-c3ccccc3)cc3ccccn23)ccc1C,62,.,.,.,.,.
Cc1ccccc1NC(=S)NN1CCN(C)CC1,74,.,/,.,.,.
CC1=C(C(=O)N(C(C)C)C(C)C)CC(CC(=O)NC2CCCC2)C(=O)N1CCC1=CCCCC1 (configuration not stated),.,.,.,.,.,.
Nc1[nH]c(C(=O)c2ccccc2)c(-c2ccc(Br)cc2)c1C(=O)c1ccc(Br)cc1,90.9,/,.,/,.,/
Cn1cccc1C(=O)NNC(=O)COc1ccc(C#N)cc1,.,.,.,74,.,.
Fc1ccccc1C1CC(c2ccco2)=Nc2ccccc2S1 (configuration not stated),53,.,.,.,.,.
COc1ccccc1N1CCN(C(=O)CSc2ncccc2-c2nc3ccccc3[nH]2)CC1,56,.,.,.,.,.
COc1cc(CNCc2cc(OC)ccc2OC)cc(OC)c1,.,.,.,.,.,.
CC(C)(C)c1cc(OC(=O)c2ccccc2F)ccc1O,.,.,.,.,.,.
Cc1ccc(/C=C2\CCOC2=O)cc1,.,.,.,.,.,.
O=C(Nc1ccccc1Cl)c1cc2ccccc2o/c1=N\O,.,.,.,.,.,.
OCC1OC(n2cnc3c(NCc4ccco4)ncnc32)C(O)C1O (configuration not stated),.,.,.,87,.,.
CC(=O)C1(O)CCC2C3CC(C)C4=CC(=O)C=CC4(C)C3(F)C(O)CC21C (configuration not stated),.,71,.,.,.,.
CCCCOc1ccc(C(=O)NCC(=O)N2CC=C(c3ccccc3)CC2)cc1,.,.,.,.,.,.
CCn1cnc2cc(NCc3nc4ccccc4n3Cc3ccccc3)ccc21,81,.,80,.,.,.
CCN1CCN(Cc2ccc(NC(=O)c3ccc(C)c(NC(=O)C4=NN(c5ccccc5)C(=O)C4)c3)cc2C(F)(F)F)CC1,.,.,.,.,.,.
CN(C)c1ccc(CC(=O)c2nc3ccccc3s2)cc1,78,.,76,.,.,.
COc1ccc(CNC(=O)C2CCC(CNS(=O)(=O)c3ccccc3)CC2)cc1 (configuration not stated),.,.,.,.,.,.
Cc1ccc(N2CCN(S(=O)(=O)c3c(C)noc3C)CC2C)cc1 (configuration not stated),.,.,.,.,.,.
